Here are results for 40 molecules from PubChem BioAssay.

The source made the active and inactive calls.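 Rule for the calls: active = compound raising the membrane signal above positive-control mean plus 3 SD in both repeats, and a primary screen hit; inactive = the rest.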

The target in this experiment is Short transient receptor potential channel 6 (Mus musculus) (UniProt Q61143). The experiment is described as follows: TRPC6 potentiation by TRPC4 potentiator hits, confirmation, selectivity assay for TRPC4 potentiator project, HEK293 cells, membrane potential dye, duplicate (AID 434952). Conditions: HEK293 TRPC6, membrane potential dye fluorescence, at 10 µM, maximal acetylcholine added after compound; active compounds read high.
Sequence of Short transient receptor potential channel 6 (Mus musculus) (Q61143 whole entry, looked up): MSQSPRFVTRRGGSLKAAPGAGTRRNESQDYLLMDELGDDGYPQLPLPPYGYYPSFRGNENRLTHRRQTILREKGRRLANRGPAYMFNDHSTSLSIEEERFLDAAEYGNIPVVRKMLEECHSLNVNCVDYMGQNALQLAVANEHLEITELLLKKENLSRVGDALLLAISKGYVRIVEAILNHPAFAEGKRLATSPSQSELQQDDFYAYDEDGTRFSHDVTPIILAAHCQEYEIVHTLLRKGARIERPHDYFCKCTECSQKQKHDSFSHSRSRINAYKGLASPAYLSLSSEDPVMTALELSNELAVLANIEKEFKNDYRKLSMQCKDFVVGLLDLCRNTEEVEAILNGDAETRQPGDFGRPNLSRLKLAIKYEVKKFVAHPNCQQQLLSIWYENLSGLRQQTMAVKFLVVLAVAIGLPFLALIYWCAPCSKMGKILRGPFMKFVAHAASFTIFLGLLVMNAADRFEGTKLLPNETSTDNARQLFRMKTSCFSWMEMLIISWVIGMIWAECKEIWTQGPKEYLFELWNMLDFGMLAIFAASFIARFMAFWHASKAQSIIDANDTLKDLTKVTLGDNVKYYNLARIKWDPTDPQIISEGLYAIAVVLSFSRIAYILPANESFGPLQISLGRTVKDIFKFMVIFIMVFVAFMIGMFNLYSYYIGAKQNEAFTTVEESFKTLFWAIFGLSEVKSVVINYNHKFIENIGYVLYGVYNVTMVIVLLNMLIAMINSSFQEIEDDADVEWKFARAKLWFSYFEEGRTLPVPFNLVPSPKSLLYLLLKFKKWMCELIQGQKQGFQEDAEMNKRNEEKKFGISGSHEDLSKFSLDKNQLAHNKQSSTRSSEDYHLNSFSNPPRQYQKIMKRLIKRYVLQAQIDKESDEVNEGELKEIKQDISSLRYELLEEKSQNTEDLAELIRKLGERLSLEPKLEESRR
As for `COc1ccc(C(CCNCc2ccc(N(C)C)cc2)c2ccccc2)cc1` (stereo not given), the outcome was inactive. Consider `COc1ccc(C(=O)NNC(=S)NC(=O)c2cccs2)cc1`, for which the outcome was inactive.

Consider `Cc1cccc(C(=O)NC(=S)NNC(=O)Cc2ccccc2)c1`, for which the outcome was inactive. Same read-out and setting: for `COc1ccc(CC(=O)NCC(c2ccc(OC)cc2)N(C)C)cc1` (stereo not given) the value was “inactive”; for `COc1cccc(C(=O)NC2CCCN(C3Cc4ccccc4C3)C2)c1OC` (stereo not given), “inactive”. `NC(=O)C1CCCN(CCc2ccccc2)C1` (stereo not given): the result was inactive.

Regarding `CNC[C@H](Cc1ccccc1)NC[C@@H](Cc1cccc2ccccc12)NCCc1ccc(C)cc1`, the result was inactive.

Regarding `O=C(CC1C(=O)NCCN1Cc1cccc(Oc2ccccc2)c1)NCCc1ccccn1` (stereo not given), the outcome was inactive. The same measure, in the same setting: under `COc1ccccc1/C=C/CN1CCCC(CCC(=O)NCc2ccccc2F)C1` (stereo not given) stands “inactive”; under `C=CCn1c(/N=C/c2ccc(N(C)C)cc2)nc2ccccc21`, “inactive”; under `Cc1oc(-c2ccccc2Cl)nc1CS(=O)CC(=O)NCCCN1CC(C)CC(C)C1` (stereo not given), “inactive”. Turning to `COc1ccc(CN2CCC(N(CCc3ccccc3)Cc3ccccc3)CC2)c(OC)c1`, the outcome was inactive. Still for that read-out and setting: for `O=C(NC(=S)NNC(=O)c1ccccc1[N+](=O)[O-])c1ccc(Br)cc1` the value was “inactive”.

Regarding `O=C(NC1CCN(Cc2ccccc2)CC1)C12CC3CC(CC(C3)C1)C2`, the result was inactive. As to `CCCN1CCN(C(=O)Cn2c(=O)oc3cc(S(=O)(=O)NCc4ccccc4)ccc32)CC1`, the outcome was inactive. With `Cn1c2ccccc2c(=O)c2c(=O)n(C3CCCCC3)c(-c3ccco3)nc21`, the result was inactive.

Consider `OCCC1CN(Cc2ccccc2-c2ccco2)CCN1Cc1ccccc1` (stereo not given), for which the result was inactive. Turning to `CCN1CCCC1CNS(=O)(=O)c1c(C)cc(C)cc1C` (stereo not given), the result was inactive. For the molecule `Cc1ccc(OCC(=O)N(C)CCc2ccccn2)cc1`, the outcome was inactive. On the same count and under the same terms, for `CC(C)n1cnc2c(N(C)c3ccccc3)nc(N(CCN(C)C)Cc3ccccc3)nc21` the value was “inactive”; for `CCC(=O)N1CCc2cc(Br)cc(S(=O)(=O)NCCCN(CC)Cc3ccccc3)c21`, “inactive”. With `NCCCNC(=O)c1cc2ccccc2[nH]1`, the result was inactive. With `CN(C)C(CNC(=O)Nc1cccc(Cl)c1)c1cccnc1` (stereo not given), the result was inactive. As for `CN(C)C(CNC(=O)CCS(=O)(=O)c1ccccc1)c1ccccc1` (stereo not given), the outcome was inactive.

`COc1c2c(cc3c1C(CC(O)Cc1ccccc1)N(C)CC3)OCO2` (stereo not given): the result was inactive. As for `CC1CN(C)C(C)c2c1oc1ccc(N)cc21` (stereo not given), the result was inactive. On the same count and under the same terms, under `CN(C)c1ccc(C(CNC(=O)Cc2cccc3ccccc23)N(C)C)cc1` (stereo not given) stands “inactive”; under `Cc1cc(C)cc(NC(=S)N2CCN(c3ncc(C(F)(F)F)cc3Cl)CC2)c1`, “inactive”; under `COC(=O)C1CCN(Cc2cn(-c3ccccc3)nc2-c2ccc3c(c2)OCO3)CC1`, “inactive”. As to `Cc1cccc(OCCOCCN2CCNCC2)c1C`, the result was inactive. With `O=C1/C(=C\c2cc([N+](=O)[O-])ccc2O)SC(=S)N1Cc1ccc(Cl)cc1`, the potentiation, percent of control is 192% (active). With `CCn1c(N2CCN(S(=O)(=O)CC)CC2)nc2ccccc21`, the outcome was inactive. `COc1ccc(CSCCN)cc1Cl`: the outcome was inactive.

Turning to `O=C1S/C(=C\c2ccc(N3CCOCC3)o2)C(=O)N1Cc1c(F)cccc1Cl`, the potentiation, percent of control was 191% (active). For the molecule `CC(C)(C)[C@H]1C=C(C(=O)NCc2ccccc2)O[C@@H](OCc2ccc(CO)cc2)C1`, the outcome was inactive.

For `Nc1c(C(=O)c2ccccc2)sc2nsc(SCCN3CCCC3)c12`, the result was inactive.

For `O=C(CC(=O)c1c(F)cccc1Cl)c1ccccc1O`, the result was inactive.

Consider `Cc1ccccc1Cn1c(CN2CCc3ccccc3C2)nc2c1c(=O)n(C)c(=O)n2C`, for which the outcome was inactive. Same read-out and setting: under `Cc1csc2c(N3CCN(C(=O)Nc4ccc(OC(F)(F)F)cc4)CC3)ncnc12` stands “inactive”. Still for that read-out and setting: for `O=S(=O)(NCCc1csc(-c2ccccc2)n1)c1cccnc1` the value was “inactive”.
